DNMT1 inh: DNMT1 (human) enzyme inhibition; P26358; DNMT1 molecular beacon, Hinp1I cleavage, fluorescence; inhibition (reported as % activation of signal), % at 10 µM; 360,000 compounds, 0.83% hits; AID 588458; in the data active means inhibition above about 50%
LEDGF integ inh: blocks HIV-1 LEDGF/p75-dependent DNA integration. 370,000 compounds, 0.64% hits. TR-FRET IN-LEDGF/p75 DNA integration, Eu/Cy5. inhibition, % at 3.7 µM;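 active means inhibition above the screen-wide mean plus 3 SD, cut at about 13% in these data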;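 further: signal is the Cy5 over europium emission ratio at 671 and 618 nm; 0% = plate median of compound wells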
UHRF1 MBD2 ctr: human UHRF1 methylated DNA binding inhibitors | Q96T88 | UHRF1 binding to methylated oligo, TR-FRET | inhibition, % at 4.4 µM | 370,000 compounds, 0.75% hits | AID 687016; in the data active means inhibition above about 21%;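 further: UHRF1 SRA domain binding a hemimethylated CpG hairpin DNA probe; 0% = median of test compound wells and 100% = reference inhibitor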
PG9 Ab binder: small molecules binding HIV-1 gp120 antibody PG9; TR-FRET gp120-PG9 antibody binding; inhibition, % at 6.7 µM; 360,000 compounds, 0.43% hits; AID 624416; in the data active means inhibition above about 8.5%
MBD2 inh: inhibitors of human MBD2 binding to methylated oligonucleotide; Q9UBB5; TR-FRET; inhibition, % at 4.4 µM; 370,000 compounds, 0.31% hits; in the data active means inhibition above about 13%
Target sequence (Q9UBB5 whole entry, looked up): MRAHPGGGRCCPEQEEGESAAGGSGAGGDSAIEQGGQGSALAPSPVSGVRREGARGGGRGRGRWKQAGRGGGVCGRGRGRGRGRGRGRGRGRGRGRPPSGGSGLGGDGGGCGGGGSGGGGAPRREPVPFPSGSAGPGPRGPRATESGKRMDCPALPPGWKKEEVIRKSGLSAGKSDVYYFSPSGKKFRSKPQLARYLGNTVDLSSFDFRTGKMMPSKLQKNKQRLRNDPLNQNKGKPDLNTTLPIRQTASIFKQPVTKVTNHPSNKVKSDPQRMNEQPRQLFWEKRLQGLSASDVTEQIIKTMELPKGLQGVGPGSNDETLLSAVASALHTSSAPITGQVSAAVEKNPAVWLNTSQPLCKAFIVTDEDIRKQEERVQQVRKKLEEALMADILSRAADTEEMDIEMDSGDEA
rCAG RNA binder: r(CAG) repeat RNA binding | TO-PRO-1 dye displacement fluorescence | inhibition, % at 3 µM | 370,000 compounds, 1.3% hits;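 active means inhibition above the plate cutoff, the mean of all test compounds on that plate plus 3 SD, cut at about 35% in these data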;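 further: 0% = DMSO alone and 100% = 100 µM mitoxantrone as full dye displacement; higher means more dye released from RNA so lower well fluorescence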
rCAG bind conf: r(CAG) RNA repeat binding, confirmation. AID 652065. inhibition, % at 3 µM. 4,300 compounds, 70% hits. shares compounds with rCAG RNA binder. TO-PRO-1 dye displacement fluorescence;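 active means inhibition above a per-plate cutoff, the mean inhibition of sample wells plus 3 SD, cut at about 35% in these data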;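 further: loss of TO-PRO-1 fluorescence as compound displaces dye from 1x1 AA loop RNA; 0% = DMSO only wells and 100% = 100 µM mitoxantrone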
DNA CAG counter: DNA CAG dye complex inhibition counter-screen. inhibition, % at 3 µM. 4,300 compounds, 94% hits. AID 652068. d(CAG) DNA oligo TO-PRO-1 dye displacement, fluorescence. shares compounds with rCAG RNA binder;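 active means inhibition above its plate's cutoff, the mean test-well inhibition plus 3 SD, cut at about 4.8% in these data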;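 further: 0% = DNA dye mix with DMSO and 100% = 100 µM mitoxantrone; hits displace the dye from DNA and so lower well fluorescence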
DNA CAG DR: DNA CAG dye complex inhibition, dose response counter-screen. 250 compounds, 20% hits. IC50, µM. AID 686960. DNA CAG/GTC duplex TO-PRO-1 dye displacement fluorescence. shares compounds with rCAG RNA binder; in the data active means IC50 below about 10 µM
An asterisk follows results filed as active. In the library only some 3.5% were active in any assay of this set; here they are far more common.

Results for COc1cc(Cl)cc(C(c2c(C(=O)O)[nH]c3ccccc23)c2c(C(=O)O)[nH]c3ccccc23)c1O ?
DNMT1 inh: 0; LEDGF integ inh: 6; UHRF1 MBD2 ctr: -1; PG9 Ab binder: -1; MBD2 inh: -5; rCAG RNA binder: 92*; rCAG bind conf: 73*; DNA CAG counter: 38*

What do the screens show for `O=C(C=Cc1ccco1)c1cc(Cl)ccc1O`?
DNMT1 inh: 15; LEDGF integ inh: 4; UHRF1 MBD2 ctr: 0; PG9 Ab binder: -2; MBD2 inh: -3; rCAG RNA binder: 18

What do the screens show for `O=C(CN1C(=O)N/C(=C\c2ccccc2OCc2ccc(C(=O)O)cc2)C1=O)Nc1ccc(F)cc1`?
DNMT1 inh: -2; LEDGF integ inh: 7; UHRF1 MBD2 ctr: -2; PG9 Ab binder: -3; MBD2 inh: -9; rCAG RNA binder: 59*; rCAG bind conf: 43*; DNA CAG counter: 13*

How did Cc1nc2c(C(=O)NCCc3ccccc3)c[nH]n2c(=O)c1Cl do in these assays?
DNMT1 inh: -1; LEDGF integ inh: 0; UHRF1 MBD2 ctr: 1; PG9 Ab binder: -1; MBD2 inh: -2; rCAG RNA binder: 64*; rCAG bind conf: 54*; DNA CAG counter: 13*

How did COc1ccc(C2C(C(C)=O)=C(C)N=c3s/c(=C\c4cc(C)n(C)c4C)c(=O)n32)c(OC)c1 (stereo unspecified) do in these assays?
DNMT1 inh: -12; LEDGF integ inh: 2; UHRF1 MBD2 ctr: -14; PG9 Ab binder: -3; MBD2 inh: -6; rCAG RNA binder: -27

Results for O=C(Nc1ccc(S(=O)(=O)Nc2nccs2)cc1)c1nn(-c2ccccc2)ccc1=O ?
DNMT1 inh: 43; LEDGF integ inh: 4; UHRF1 MBD2 ctr: 1; PG9 Ab binder: -1; MBD2 inh: 0; rCAG RNA binder: 43*; rCAG bind conf: 55*; DNA CAG counter: 26*

What do the screens show for `CCOC(=O)c1sc(NC(=O)CSc2n[nH]c(-c3ccccc3)n2)c(C#N)c1C`?
DNMT1 inh: -9; LEDGF integ inh: 2; UHRF1 MBD2 ctr: -1; PG9 Ab binder: -1; MBD2 inh: -2; rCAG RNA binder: 60*; rCAG bind conf: 56*; DNA CAG counter: 19*

Results for O=C(O)C/C(=C\c1cccc(NC(=O)c2ccccc2Cl)c1)c1nc2ccccc2s1 ?
DNMT1 inh: 10; LEDGF integ inh: -7; UHRF1 MBD2 ctr: 0; PG9 Ab binder: 0; MBD2 inh: -2; rCAG RNA binder: 54*; rCAG bind conf: 57*; DNA CAG counter: 24*

Results for CC(=O)c1ccc(NC(=O)CN2C(=O)/C(=C/C(C)=C/c3ccccc3)SC2=S)cc1 ?
DNMT1 inh: -15; LEDGF integ inh: 3; UHRF1 MBD2 ctr: -4; PG9 Ab binder: -3; MBD2 inh: -7; rCAG RNA binder: 23

What do the screens show for `COc1ccc(-c2sc3ccccc3c2/C=C/c2ccc(N)cc2)cc1`?
DNMT1 inh: -32; LEDGF integ inh: -4; UHRF1 MBD2 ctr: -1; PG9 Ab binder: 0; MBD2 inh: -1; rCAG RNA binder: 7

How did CCOc1cc(/C=C2\SC(=S)N(C(C(=O)O)c3ccccc3)C2=O)ccc1O (stereo unspecified) do in these assays?
DNMT1 inh: -4; LEDGF integ inh: 6; UHRF1 MBD2 ctr: -8; PG9 Ab binder: -1; MBD2 inh: -11; rCAG RNA binder: 66*; rCAG bind conf: 62*; DNA CAG counter: 25*

What do the screens show for `COc1ccc(S(=O)(=O)N(C)C[C@@H]2Oc3c(NC(=O)Nc4ccccc4)cccc3C(=O)N([C@@H](C)CO)C[C@H]2C)cc1`?
LEDGF integ inh: 3; UHRF1 MBD2 ctr: -4; MBD2 inh: -3

What do the screens show for `Cc1ccnc(NS(=O)(=O)c2ccc(NC(=O)c3snnc3C)cc2)n1`?
DNMT1 inh: -1; LEDGF integ inh: 1; UHRF1 MBD2 ctr: -2; PG9 Ab binder: -2; MBD2 inh: 2; rCAG RNA binder: 6

What do the screens show for `CCOC(=O)[C@]12CCCC=C1N(Cc1ccc(Cl)cc1Cl)C(=O)[C@H](CC(=O)N1CCSCC1)C2`?
LEDGF integ inh: -4; UHRF1 MBD2 ctr: 0; PG9 Ab binder: 1; MBD2 inh: -1; rCAG RNA binder: 5

Results for COc1ccc(-c2cc3c(=O)n(CC(=O)Nc4ccc(Cl)cc4)ncn3n2)cc1 ?
DNMT1 inh: 45; LEDGF integ inh: -1; UHRF1 MBD2 ctr: 0; PG9 Ab binder: -2; MBD2 inh: -1; rCAG RNA binder: 2

What do the screens show for `Cc1ccccc1N1CCN(C2CCCN(C(=O)c3cn4cccc(C)c4n3)C2)CC1` (stereo unspecified)?
DNMT1 inh: 3; LEDGF integ inh: 3; UHRF1 MBD2 ctr: -2; PG9 Ab binder: -2; MBD2 inh: 0; rCAG RNA binder: -9

Results for COc1cc(/C=C(\CC(=O)O)c2nc3ccccc3s2)ccc1OCC(=O)Nc1ccccc1F ?
DNMT1 inh: -1; LEDGF integ inh: 2; UHRF1 MBD2 ctr: 0; PG9 Ab binder: -1; MBD2 inh: -1; rCAG RNA binder: 59*; rCAG bind conf: 62*; DNA CAG counter: 23*

What do the screens show for `COC(=O)[C@]12C[C@H](CC(=O)N3CCN(C(=O)c4ccco4)CC3)C(=O)N(CCc3ccc(OC)c(OC)c3)C1=C[C@H](C(C)(C)C)O[C@@H]2C`?
LEDGF integ inh: -2; UHRF1 MBD2 ctr: 1; MBD2 inh: -3; rCAG RNA binder: 4

Results for COc1ccc(/C=C(\NC(=O)c2ccc(OC)cc2)C(=O)Nc2ccccc2C(=O)O)cc1 ?
DNMT1 inh: -2; LEDGF integ inh: 2; UHRF1 MBD2 ctr: 3; PG9 Ab binder: 2; MBD2 inh: -3; rCAG RNA binder: 39*; rCAG bind conf: 22; DNA CAG counter: 4

Results for CCOc1ccc(-n2c(O)c(/C=N/NC(=O)C3COc4ccccc4O3)c3ccccc3c2=O)cc1 (stereo unspecified) ?
DNMT1 inh: -8; LEDGF integ inh: -1; UHRF1 MBD2 ctr: 0; PG9 Ab binder: -3; MBD2 inh: 4; rCAG RNA binder: 76*; rCAG bind conf: 74*; DNA CAG counter: 37*

What do the screens show for `Cc1ccc2[nH]c(C)c(/C=N/Nc3nc4ccccc4s3)c2c1`?
DNMT1 inh: -23; LEDGF integ inh: 4; UHRF1 MBD2 ctr: -4; PG9 Ab binder: -2; MBD2 inh: -2; rCAG RNA binder: 65*; rCAG bind conf: 47*; DNA CAG counter: 26*
